Growth inhibition data for 21 molecules are collected here from PubChem BioAssay (NCI).

The panel holds about 79,000 compounds, 15% with a hit somewhere; the sample as a whole holds those more often. Values without a mark were called inactive. Calls of active or inactive are those of the source. Rule as the data show it: active = growth inhibition above about 70%; inactive = the rest.

Assay [1] in a line: NCI Yeast Anticancer Drug Screen. Data for the rad50 strain (AID 155).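 Also: 0% = growth of vehicle-only cultures of the same strain.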 The conditions noted are these: S. cerevisiae rad50 strain growth inhibition; at 50.0 µM; stronger effect = higher value. In a few lines:
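DNA repair mutant yeast, compound exposure, growth read-out; inhibition is taken relative to vehicle.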

Assay [2] is described as follows: NCI Yeast Anticancer Drug Screen. Data for the mec2-1 strain (AID 157). Particulars: S. cerevisiae mec2-1 strain, at 50.0 µM, stronger effect = higher value. The procedure, abridged:
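Growth inhibition is read against vehicle-treated controls after compound exposure of the mec2-1 yeast strain, which is defective in DNA damage repair or cell cycle control.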

Assay [3] in a line: NCI Yeast Anticancer Drug Screen. Data for the sgs1 mgt1 strain (AID 161).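 Also: 0% = growth of cultures given vehicle only.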 The conditions noted are these: S. cerevisiae sgs1 mgt1 strain, at 50.0 µM, stronger effect = higher value. In a few lines:
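This yeast growth screen uses a strain with defined DNA-repair lesions; compound-treated growth is compared with vehicle-treated growth.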

The nature of assay [4]: NCI Yeast Anticancer Drug Screen. Data for the cln2 rad14 strain (AID 165).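 Also: 0% = growth equal to vehicle treated cultures.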 Particulars: S. cerevisiae cln2 rad14 strain, at 50.0 µM, stronger effect = higher value. In a few lines:
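Growth inhibition, relative to vehicle-treated controls, is the read-out. The test organism is a yeast strain with defined genetic alterations, cln2 rad14.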

A short description of assay [5]: NCI Yeast Anticancer Drug Screen. Data for the bub3 strain (AID 167). The conditions noted are these: S. cerevisiae bub3 mutant strain, at 50.0 µM, stronger effect = higher value. In a few lines: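 In this screen, a yeast mutant lacking normal mitotic checkpoint function is challenged with compound. Relative growth versus vehicle gives the inhibition value.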
The nature of assay [6]: NCI Yeast Anticancer Drug Screen. Data for the mlh1 rad18 strain (AID 175). Particulars: S. cerevisiae mlh1 rad18 strain growth inhibition; at 50.0 µM; stronger effect = higher value. The procedure, abridged:
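Cells of a genetically altered yeast strain, deficient in DNA damage repair, were treated with compound. Their growth was then compared with that of vehicle-treated cultures to give inhibition.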

As to `CCOC(=O)NC1C2CC3C(C2)C31` (stereo unspecified), the growth inhibition in assay [1] is -54.6%; in assay [2] it was -32.7%; in assay [3], -29.4%; in assay [4], -20.6%; in assay [5], -52.4%; in assay [6], -32.5%.

As to `O=C1c2cccc3cc([N+](=O)[O-])cc(c23)C(=O)N1Cc1ccco1`, the growth inhibition in assay [1] was 24.6%; in assay [2], 8.85%; in assay [3], 32.2%; in assay [4], 16.8%; in assay [5], 7.65%; in assay [6], 0.95%.

Take `CCCNC(C)C(C)O` (stereo unspecified): the growth inhibition in assay [1] was -5.9%; in assay [2] it was -16.4%; in assay [3], -24.1%; in assay [4] it was -16.3%; in assay [5], -4.75%; in assay [6], -10.9%.

As to `CN1C(=O)C(C)(O)Sc2ccccc21` (stereo unspecified), the growth inhibition was -1.2% in assay [1]; -19.4% in assay [2]; -36.2% in assay [3]; -17.9% in assay [4]; -9.2% in assay [5]; 0.1% in assay [6].

On to `O=C(NC(Cc1ccccc1)C(=O)O)c1ccccc1` (stereo unspecified), for which the growth inhibition in assay [1] was 4%; in assay [2], 4.9%; in assay [3] it was 24.1%; in assay [4], -1.6%; in assay [5], 6.7%; in assay [6] it was 1.55%.

Regarding `NC(=O)NCc1ccc(CNC(N)=O)cc1`, the growth inhibition in assay [1] was 11.3%; in assay [2], 15.1%; in assay [3] it was -2.9%; in assay [4], -61.5%; in assay [5], 3.25%; in assay [6], 3.35%.

On to `COc1ccc(CC(C)C(C)Cc2ccc(OC)c(OC)c2)cc1OC` (stereo unspecified), for which the growth inhibition in assay [1] is 4.9%; in assay [2], 9.15%; in assay [3], 1.6%; in assay [4], -4.75%; in assay [5] it was 4.25%; in assay [6], -3.6%.

For the molecule `O=C(CCc1ccccc1)NC(=S)Nc1cccc([N+](=O)[O-])c1`, the growth inhibition in assay [1] was -1.75%; in assay [2] it was 25.9%; in assay [3], 53.5%; in assay [4], -13.8%; in assay [5] it was 52.2%; in assay [6], 86% (active).

With `O=C1CCC(c2n[nH]c(=S)o2)N1` (stereo unspecified), the growth inhibition was -2.8% in assay [1]; 22.7% in assay [2]; 9.05% in assay [3]; -6.65% in assay [4]; 13.2% in assay [5]; 4.75% in assay [6].

With `CN(C)/C=N\c1ncnc2c1ccn2C1OC(CO)C(O)C1O` (stereo unspecified), the growth inhibition was -2.15% in assay [1]; -5.4% in assay [2]; -10.3% in assay [3]; 10.2% in assay [4]; 3.15% in assay [5]; -4.7% in assay [6].

As for `Cc1c2c(cc3c1CCC1(C)C3CCC1C(C)/C=C/C(C)C(C)C)CC(O)CC2` (stereo unspecified), the growth inhibition in assay [1] is 6.65%; in assay [2], 11.8%; in assay [3], 2.6%; in assay [4] it was -0.2%; in assay [5], -3%; in assay [6] it was 20.5%.

Regarding `COCNC(=O)NCC(F)(F)C(F)(F)C(F)(F)C(F)(F)C(F)(F)C(F)(F)C(F)(F)F`, the growth inhibition in assay [1] was -9.9%; in assay [2], 7.6%; in assay [3], -1.2%; in assay [4], 15.9%; in assay [5], -5.7%; in assay [6], 28.5%.

Take `COc1ccc(Cl)cc1NC(=O)Oc1ccc2ccccc2c1`: the growth inhibition was -5.8% in assay [1]; 29.2% in assay [2]; 12.2% in assay [3]; -12.7% in assay [4]; 27.3% in assay [5]; 38.2% in assay [6].

In the case of `CN(CCC#N)c1ccc(/C=C(\C#N)c2ccc(Br)cc2)cc1`, the growth inhibition in assay [1] was 12.2%; in assay [2] it was -23.8%; in assay [3], 13.6%; in assay [4], -12%; in assay [5], -0.85%; in assay [6] it was -18.9%.

Take `O=C(Nc1cc([N+](=O)[O-])ccc1Cl)c1ccc(F)cc1`: the growth inhibition in assay [1] was 13.2%; in assay [2] it was 6.4%; in assay [3] it was 14.6%; in assay [4] it was 17.8%; in assay [5], 28.9%; in assay [6] it was 19.8%.

With `CC(=O)OCCOc1ccccc1Cl`, the growth inhibition is 2.75% in assay [1]; -5.8% in assay [2]; 3.25% in assay [3]; -16.9% in assay [4]; -23.1% in assay [5]; -13.1% in assay [6].

In the case of `CC1=CC(=C(c2cc(C)c(O)c(C(=O)O)c2)c2cc(C)c(O)c(C(=O)O)c2)C=C(C(=O)O)C1=O`, the growth inhibition was -2.3% in assay [1]; -28.1% in assay [2]; -8.5% in assay [3]; 2.3% in assay [4]; 8.8% in assay [5]; 7.3% in assay [6].

Turning to `Nc1c(N=Nc2ccc(S(=O)(=O)O)cc2)cc2c3c(cccc13)CC2`, the growth inhibition is 11.3% in assay [1]; 2.35% in assay [2]; 20.6% in assay [3]; 8.65% in assay [4]; -39.5% in assay [5]; 2.4% in assay [6].

As for `CC(C)(C)C(=O)CC(=O)C(C)(C)C`, the growth inhibition was -3.9% in assay [1]; -9.5% in assay [2]; 2.25% in assay [3]; -57.4% in assay [4]; -2.8% in assay [5]; -15.8% in assay [6].

As for `CCOC(=O)c1c(-c2ccccc2)c(-c2ccccc2)cn1C`, the growth inhibition is 18.3% in assay [1]; -7.45% in assay [2]; 5.2% in assay [3]; 25.9% in assay [4]; 6.45% in assay [5]; 24.3% in assay [6].

Regarding `Cc1cc2nn(C3CCCCO3)nc2cc1C` (stereo unspecified), the growth inhibition is 1.75% in assay [1]; -20.4% in assay [2]; -21.6% in assay [3]; -25.4% in assay [4]; 8.05% in assay [5]; -46.8% in assay [6].
